# Test: RPL19A-GFP modulators, yeast TOR pathway, confirmation, cell-based, S. cerevisiae, flow cytometry, cherry picks, mother/daughter gates (AID 2270)
# Conditions: S. cerevisiae RPL19A-GFP strain, 3 h, measured here: mother cell gate, at 10 µM, stronger effect = lower value, 100 = same GFP as DMSO wells
row,SMILES,GFP response vs DMSO [%]
1,O=C(Nc1cccnc1)c1ccc(-c2ccc(Cl)cc2)o1,97.7
2,Oc1c(N=Nc2ccccn2)ccc2ccccc12,87.3
3,Cc1cccn2c(=O)c3cc(C(=O)NCCc4ccccc4)c(=N)n(CCCn4ccnc4)c3nc12,95
4,Cc1ccc(CS(=O)(=O)c2ncc(Cl)c(C(=O)Nc3nnc(C(C)C)s3)n2)cc1,94
5,Oc1ccc2ccccc2c1N=Nc1nccs1,98
6,Oc1c(CN2CCN(c3ccc(F)cc3)CC2)cc(Cl)c2cccnc12,94.3
7,Oc1ccc(Br)cc1/C=N/Nc1ccccn1,83.8
8,O=C(/C=C/Sc1ncn[nH]1)c1ccc(Cl)cc1,99.8
9,C/C(=N\Nc1ncnc2sc(C)c(C)c12)c1ccccn1,175
10,CC(=O)Nc1ccc(Nc2cc(C)nc3c(-c4ccc(Cl)cc4)c(C)nn23)cc1,95.8
11,O=C1C=CC(=O)N1c1ccc(N2CCCCC2)cc1,63.8
12,CCn1c(/C=C/c2ccc([N+](=O)[O-])o2)nc2ccccc2c1=O,135
13,COc1ccc(C(=O)NC(=S)NNC(=O)CCc2ccccc2)cc1,106
14,Cc1ccc(-c2noc(CCC(=O)Nc3ccccc3C)n2)cc1,96.5
15,Nc1c(C(=O)c2cccs2)sc2nsc(SCCN3CCCCC3)c12,118
16,Cc1[nH]c(-c2ccccn2)nc(=S)c1Cl,95.8
17,CCCCC(=O)O[C@]1(C(=O)CO)CC[C@H]2[C@@H]3CCC4=CC(=O)CC[C@]4(C)[C@H]3[C@@H](O)C[C@@]21C,99
18,Nc1ccccc1SC(C[N+](=O)[O-])c1ccccc1 (stereo not given),87.6
19,N/C(=N\OC(=O)c1ccccc1Cl)c1ccc(Cl)cc1,101
20,Cc1[nH][nH]c(=O)c1C(c1ccc(-c2ccc(Cl)cc2)o1)c1c(C)[nH][nH]c1=O,99.8

row,SMILES,GFP response vs DMSO [%]
1,Cc1ccc(/C=C2/C(=O)ON=C2c2ccccc2)o1,82.8
2,C[n+]1ccc(/C=C/c2c[nH]c3ccccc23)cc1,107
3,Cc1cc(O)c(C(=O)/C=C/c2c(F)c(F)c(F)c(F)c2F)c(=O)o1,94.9
4,Cc1cc(O)ccc1NC(=O)c1ccccc1,95.6
5,CCOc1ccc(Nc2ccc(C(=O)O)cc2[N+](=O)[O-])cc1,104
6,O=C1C=CC(=O)N1c1cccc(-c2ccccc2)c1,59.1
7,Cc1cccc(C)c1NC(=O)C(Cl)C(=O)c1ccccc1 (stereo not given),82.5
8,O=C(NC(=S)NNC(=O)c1cnccn1)c1ccc(F)cc1,105
9,CCCc1[nH]nc2c1C(c1ccccc1OC)C(C#N)=C(N)O2 (stereo not given),94.3
10,CCCNC(=O)COC(=O)c1ccc(S(=O)(=O)N2CCCC2)cc1,88.1
11,CC(C)(C)C(=O)NC(=S)NNC(=O)c1ccc(-c2ccccc2)cc1,104
12,O=C1Oc2ccccc2C(=O)/C1=C/c1ccccc1O,80.2
13,O=C(Nc1ccccc1)c1nnsc1S(=O)(=O)c1ccc(Cl)cc1,61.5
14,CCCc1cc(NCc2ccccn2)n2nc(C)c(-c3ccccc3)c2n1,91.2
15,Cc1cc(C)nc(S/C=C/C(=O)c2ccccc2)n1,98
16,Cc1nn2c(NCc3ccccn3)c3c(nc2c1-c1ccccc1)CCC3,93.7
17,CC(NCCS(=O)(=O)c1ccc(Cl)cc1)c1cccc(Cl)c1 (stereo not given),94
18,CCCOc1ccc(C(=O)NNC(=S)NC(=O)CC)cc1,117
19,O=C(c1ccc(Cl)c([N+](=O)[O-])c1)N1CCN(c2ccccc2)CC1,96.7
20,O=C(c1ccc2c(c1)OCO2)N1CCN(c2ccccc2)CC1,94

# Reference: PubChem BioAssay
